Reference: PMC7819943, “Rice protein-binding microarrays: a tool to detect cis-acting elements near promoter regions in rice”
Whole data set: some 68,000 sequences, median “fluorescence intensity (a.u.)” near 9,100, cut for the highest 2% near 16,000. Only a selection was taken, and the highest values are over-represented in it overall.

The sequences below were run against OsWRKY34 (Oryza sativa, UniProt Q0JBA9 1-250) (assay: protein-binding microarray (RPBM); PBS, 2% BSA, 51.3 ng/ul salmon testes DNA, 50 uM zinc acetate, 200 nM TF, 25 C, 1 h; high values mean tight binding). Settings: protein: recombinant; tags: N-terminal polyhistidine and DsRed monomer fusion (pET32a); label: CyDye5-dUTP incorporated in the synthesized complementary strand; 3' TTTTT single-stranded linker to array surface; dsDNA, one strand shown.
Chain of OsWRKY34 (Q0JBA9 entry or part of it): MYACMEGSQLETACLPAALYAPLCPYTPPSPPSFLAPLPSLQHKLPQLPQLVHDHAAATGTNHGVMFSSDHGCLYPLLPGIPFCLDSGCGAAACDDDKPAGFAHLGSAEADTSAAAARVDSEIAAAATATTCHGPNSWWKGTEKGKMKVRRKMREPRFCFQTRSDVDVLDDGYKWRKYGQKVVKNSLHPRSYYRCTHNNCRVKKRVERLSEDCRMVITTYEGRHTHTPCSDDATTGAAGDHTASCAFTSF
In short: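 Transcription factors were each fused at the N-terminus to a polyhistidine tag plus DsRed and expressed in E. coli BL21-CodonPlus before Ni–NTA purification. Binding to a double-stranded custom Agilent array was carried out with 200 nM protein at 25 °C for 1 h in PBS, 2% BSA, salmon testes DNA and 50 µM zinc acetate. The binding signal is per-feature fluorescence intensity, in arbitrary units, on an Axon 4000B scanner.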
In the case of “AAGATATTTTCAATGTATTTTTTTATTGTTGACTTTTAAACGGAGTCACCTAGTGCAG”, the binding signal is reported as 9030 fluorescence intensity (a.u.).
For “GGAAAAAGAACAATCTGCGACCAACCTCTTTTTTCTATCCCGGAGTCACCTAGTGCAG”, the binding signal was 8980 fluorescence intensity (a.u.).
For “AGCGATGGTGGTGGTGGTGGTGGTGGTGGCTGGGTTGCTTCGGAGTCACCTAGTGCAG”, the binding signal was 28200 fluorescence intensity (a.u.).
With “TCTCTCTTTTTTTAAGCACCTTTTCTGCCTTTTTTCTTTTCGGAGTCACCTAGTGCAG” the binding signal was 12200 fluorescence intensity (a.u.).
With “ATCAATCTATTAGAATACTTATTACTGTATCTACTTATGTCGGAGTCACCTAGTGCAG” the binding signal was 8690 fluorescence intensity (a.u.).
With “TGAGTGGTGGGAGGAGTTAGCAAGTGGTTTGACCGTGGTTCGGAGTCACCTAGTGCAG” the binding signal was 11800 fluorescence intensity (a.u.).
“AATTCTCGTCTTCTCGGAGGTTTCTGAGGGGAGGGAGAGGCGGAGTCACCTAGTGCAG” was tested, and the binding signal was 8480 fluorescence intensity (a.u.).
In the case of “GCCATTGACAGCGTTGACCAAGTCAGCCGCTCCAGCCTCTCGGAGTCACCTAGTGCAG”, the binding signal is reported as 14200 fluorescence intensity (a.u.).
In the case of “CATCCGGCCATGGTGATGACCGGCGGCGATGATCAGCAGCCGGAGTCACCTAGTGCAG”, the binding signal is reported as 48200 fluorescence intensity (a.u.).
In the case of “CTCGCTTTTCTCTTTTTTGATACTGTCTCGTGGTTTCTTGCGGAGTCACCTAGTGCAG”, the binding signal is reported as 18400 fluorescence intensity (a.u.).
For “TGACGCCGTTGACTTTTTATCTAATGTTTGACTATTCGTCCGGAGTCACCTAGTGCAG”, the binding signal was 43500 fluorescence intensity (a.u.).
For “ACATAACCCCGTCATCTCGGCGACCCTCTCTCGTGGTCGCCGGAGTCACCTAGTGCAG”, the binding signal was 8540 fluorescence intensity (a.u.).
For “AGTTTTTCTAGTCCTTCTTAATGCATGTGTCACCTTCTAACGGAGTCACCTAGTGCAG”, the binding signal was 10300 fluorescence intensity (a.u.).
With “AATGATGTTGTTGACTTTTAAAATAACGTATGGCCGTTCACGGAGTCACCTAGTGCAG” the binding signal was 8770 fluorescence intensity (a.u.).
“CGTTATTCCGCTGTTGTTTTTTTTTTCTTTTGTAAGTATGCGGAGTCACCTAGTGCAG” was tested, and the binding signal was 17500 fluorescence intensity (a.u.).
In the case of “GTCTTCCCCTAGCGCCGCCGCCTCCACCTCCGCCGCCGTCCGGAGTCACCTAGTGCAG”, the binding signal is reported as 8700 fluorescence intensity (a.u.).
In the case of “AACAGCCTGTTTTTGTGTGTTTTTTTCGTAAGTAATTAGTCGGAGTCACCTAGTGCAG”, the binding signal is reported as 8760 fluorescence intensity (a.u.).
With “TTATAAACTTGGTCAAACTTAATAAAGTTTGACTAGAAAACGGAGTCACCTAGTGCAG” the binding signal was 8320 fluorescence intensity (a.u.).
In the case of “ATGGTGGGCTGTGGGTGCATGGTTTTGCTGGTCGCACCCACGGAGTCACCTAGTGCAG”, the binding signal is reported as 11100 fluorescence intensity (a.u.).
For “TACTGCCGTCGCCGTCGCCCCACGTTTCCTTCTCCAGTTTCGGAGTCACCTAGTGCAG”, the binding signal was 8300 fluorescence intensity (a.u.).
For “TGGAAGTCTGGAAGGCGCTGTACCTTCGTCTCGCCCGTCACGGAGTCACCTAGTGCAG”, the binding signal was 8650 fluorescence intensity (a.u.).
In the case of “CGCCTGTCAAATCCTAGTCAGGGAATCTGTCTTCCATCTACGGAGTCACCTAGTGCAG”, the binding signal is reported as 9100 fluorescence intensity (a.u.).
“ATCTCCCATGTGTGCATGCATCTTTTTTTGTTGTTTGCTGCGGAGTCACCTAGTGCAG” was tested, and the binding signal was 11200 fluorescence intensity (a.u.).
For “CTCTCCTCTCTTCTCGAGCGCGGCGGCGGTGGTGGGGAGGCGGAGTCACCTAGTGCAG”, the binding signal was 14300 fluorescence intensity (a.u.).
For “TCTCACTCTCGAGCCATCGTCTTCAGCTCGCTCATTACTGCGGAGTCACCTAGTGCAG”, the binding signal was 9030 fluorescence intensity (a.u.).
In the case of “CGGGGTTCTTGTGTTTATTGTTAAGATCCGGTTTGCTGAACGGAGTCACCTAGTGCAG”, the binding signal is reported as 21900 fluorescence intensity (a.u.).
For “AAGACATTGCATCAACCGTCTTGCCAATCTATGTTTTCTACGGAGTCACCTAGTGCAG”, the binding signal was 8280 fluorescence intensity (a.u.).
“GGGCGGAGGCGGGGATCGCGGCGGGAGGGGTGGATCCATGCGGAGTCACCTAGTGCAG” was tested, and the binding signal was 17400 fluorescence intensity (a.u.).
“TTTGTGTGTCTTGTTTATATGTGCACATATCTTGTCTTGTCGGAGTCACCTAGTGCAG” was tested, and the binding signal was 8370 fluorescence intensity (a.u.).
With “ACGCCGTTGACTTTTTAAGCAACATTTGACCATTCGTTTTCGGAGTCACCTAGTGCAG” the binding signal was 30000 fluorescence intensity (a.u.).
“ATGGTTTTTCAGGGTTGGATTTATGTGTGGTCAGTTTAAACGGAGTCACCTAGTGCAG” was tested, and the binding signal was 12000 fluorescence intensity (a.u.).
“CTTAGGTCAACACCGAAAACTAATCACCATGTTGACTTTGCGGAGTCACCTAGTGCAG” was tested, and the binding signal was 9710 fluorescence intensity (a.u.).
In the case of “CCTTACCGTACAAGGGAGGAGGAGGTGGTGGTGGTGGAGGCGGAGTCACCTAGTGCAG”, the binding signal is reported as 13000 fluorescence intensity (a.u.).
In the case of “TCCTCTACTGGTTCTACGTCTTCTCATAATCAACCCAAATCGGAGTCACCTAGTGCAG”, the binding signal is reported as 11700 fluorescence intensity (a.u.).
For “TTGTGTGTGCGTTTGTGATTGCGTCGGTCGGTTTCAGTTCCGGAGTCACCTAGTGCAG”, the binding signal was 17500 fluorescence intensity (a.u.).
In the case of “CGGGCTCTGGTTTTACCGAATAAATGCTCTGGGCCTAATACGGAGTCACCTAGTGCAG”, the binding signal is reported as 8020 fluorescence intensity (a.u.).
In the case of “CGTCGAACGTCCACTACCATCCTCTTGTTAATCCCGCAAACGGAGTCACCTAGTGCAG”, the binding signal is reported as 8060 fluorescence intensity (a.u.).
With “TACCACCACTGTTCGTTTCGTTTGTTGGGTTTCGGTCATCCGGAGTCACCTAGTGCAG” the binding signal was 8360 fluorescence intensity (a.u.).
For “AATGTATGACGCCGTTGACTTTTTGACCAACGTTTGACTACGGAGTCACCTAGTGCAG”, the binding signal was 36100 fluorescence intensity (a.u.).
For “CACCCACCAAGTACTCTTTTTACTTTTACCACAGCGCATACGGAGTCACCTAGTGCAG”, the binding signal was 9050 fluorescence intensity (a.u.).
In the case of “AATCTGTTTTTTGCTTTTTTGCCCTTTTCACGGTTTTTCCCGGAGTCACCTAGTGCAG”, the binding signal is reported as 10800 fluorescence intensity (a.u.).
In the case of “TTTTAATGTATGACGCCGTTGACTTTTTATACGTTTGACCCGGAGTCACCTAGTGCAG”, the binding signal is reported as 32200 fluorescence intensity (a.u.).
For “TCCCTCGGTCCCATCGTATATATATATACCGTATGTCCCGCGGAGTCACCTAGTGCAG”, the binding signal was 9470 fluorescence intensity (a.u.).
In the case of “GCTCCTCGTCGCCACCGATCCCCGCCGCCGGCTTGCCTCACGGAGTCACCTAGTGCAG”, the binding signal is reported as 9340 fluorescence intensity (a.u.).
With “CGTACGCGCCCACGCCCACTCCCACGCCTTCGCGCGCGCGCGGAGTCACCTAGTGCAG” the binding signal was 9220 fluorescence intensity (a.u.).
With “GGTGACTGATAATTATTATTTTCTTTGTTTCACATTATACCGGAGTCACCTAGTGCAG” the binding signal was 14200 fluorescence intensity (a.u.).
For “ACTCCCTCCATTTTTTTAATTGACGACGCCATTGACTTTTCGGAGTCACCTAGTGCAG”, the binding signal was 9350 fluorescence intensity (a.u.).
“GACTACTGAATGTGCTATTCTTGGCCTTTTCTATAGATAACGGAGTCACCTAGTGCAG” was tested, and the binding signal was 9960 fluorescence intensity (a.u.).
In the case of “CCTTGGGCTGTTTTACCATGGTTTTTGCACACGTGGATGACGGAGTCACCTAGTGCAG”, the binding signal is reported as 10100 fluorescence intensity (a.u.).
With “TACTCCCTCCGTTTCAAATGACACCATTGACTTTTTAGCACGGAGTCACCTAGTGCAG” the binding signal was 9430 fluorescence intensity (a.u.).
In the case of “AGGTGGGGAGCGGCGGACTCGCGGTTGGGTTTGTGTGGTTCGGAGTCACCTAGTGCAG”, the binding signal is reported as 14200 fluorescence intensity (a.u.).
For “TGTGGATGATGGTATTTTTTTTCCTTTTTCCTAGTTACGACGGAGTCACCTAGTGCAG”, the binding signal was 9100 fluorescence intensity (a.u.).
“GTCTCGCTTTCTCTCTCTAGGGTTTTTCCCCACTTTCGTTCGGAGTCACCTAGTGCAG” was tested, and the binding signal was 13700 fluorescence intensity (a.u.).
“AGTTTTTTCCTTTTAATCTCCGACTTCACCGGGTTTTTTCCGGAGTCACCTAGTGCAG” was tested, and the binding signal was 8260 fluorescence intensity (a.u.).
